# PubChem BioAssay (NCATS)
# Inconclusive results are not listed. Where a call stands in place of a potency, no number is given. Values without a mark were called inactive. The source made the active and inactive calls. Calls follow the shape of the dose curve; as a rule, active = well fitted curve in the direction sought with a large enough effect; inconclusive = small, poorly fitted or top-dose-only effect, or another doubt; inactive = no such curve, though single readings can be large; an effect the other way counts as inactive or inconclusive.
# Experiments:
# [1] = qHTS of pediatric cancer cell lines to identify multiple opportunities for drug repurposing: Confirmatory screen for Rh18 cells (AID 1347125); details: Rh18 rhabdomyosarcoma cells, viability; series mostly up to 45.9 µM; also: nearly all actives have a fitted effect of over 55% in size
# Method in brief: (§1)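 Viability after 48 h compound treatment at 37C, 500-1,000 cells/well, read as ATP luminescence with CellTiter-Glo. Primary screens used 11-point (MIPE, 0.78 nM-46 µM) or 8-point (NPC, 0.59 nM-46 µM) final concentrations; follow-up screens used 11-point dilutions.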
# [2] = qHTS of pediatric cancer cell lines to identify multiple opportunities for drug repurposing: Confirmatory screen for Saos-2 cells (AID 1347127); details: Saos-2 osteosarcoma cell viability; series mostly up to 45.9 µM; also: nearly all actives have a fitted effect of over 60% in size
# Method in brief: as §1
# [3] = qHTS of pediatric cancer cell lines to identify multiple opportunities for drug repurposing: Confirmatory screen for OHS-50 cells (AID 1347128); details: OHS-50 osteosarcoma cells viability; series mostly up to 45.9 µM;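 also: compound exposure lasted 48 h at 37 degrees C; nearly all actives have a fitted effect of over 55% in size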
# Method in brief: as §1
# [4] = qHTS of pediatric cancer cell lines to identify multiple opportunities for drug repurposing: Confirmatory screen for SK-N-SH cells (AID 1347129); details: SK-N-SH neuroblastoma cell viability; series mostly up to 46.1 µM;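 also: cells exposed to compound for 48 h before viability read; nearly all actives have a fitted effect of over 60% in size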
# Method in brief: as §1
# [5] = qHTS of pediatric cancer cell lines to identify multiple opportunities for drug repurposing: Confirmatory screen for RD cells (AID 1347124); details: RD rhabdomyosarcoma cell viability; series mostly up to 45.9 µM;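 also: cells exposed to compound for 48 h before viability readout; nearly all actives have a fitted effect of over 65% in size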
# Method in brief: as §1
# [6] = qHTS of pediatric cancer cell lines to identify multiple opportunities for drug repurposing: Confirmatory screen for Rh30 cells (AID 1347126); details: Rh30 rhabdomyosarcoma cell viability; series mostly up to 45.9 µM; also: nearly all actives have a fitted effect of over 55% in size
# Method in brief: as §1
# [7] = target: N-terminal Xaa-Pro-Lys N-methyltransferase 1 (Homo sapiens) (UniProt Q9BV86); assay: qHTS Assay for Inhibitors of N-terminal methyltransferase 1 (NTMT1): LOPAC validation of the NTMT1 SAHH-coupled ThioGlo3 Assay (AID 1347143); details: recombinant NTMT1, SAHH-coupled ThioGlo3 fluorescence; series mostly up to 114 µM;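 also: SAH from peptide methylation measured as thiol fluorescence via SAHH coupling and ThioGlo3; nearly all actives have a fitted effect of over 70% in size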
# N-terminal Xaa-Pro-Lys N-methyltransferase 1 (Homo sapiens), sequence (Q9BV86 whole entry, looked up): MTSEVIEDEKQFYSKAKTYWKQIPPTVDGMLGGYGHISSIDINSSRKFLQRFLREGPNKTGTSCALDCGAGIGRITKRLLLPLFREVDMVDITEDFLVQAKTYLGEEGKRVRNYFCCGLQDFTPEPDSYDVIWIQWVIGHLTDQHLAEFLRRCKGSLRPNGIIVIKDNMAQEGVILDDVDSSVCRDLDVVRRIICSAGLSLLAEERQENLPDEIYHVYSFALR
# Method in brief: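 Recombinant human NTMT1 (125nM) was pre-incubated 1 min at room temperature with compounds over a concentration range, then a mix of 100uM SAM, 10uM SAHH and 15uM ThioGlo3 (concentrations in added reagent) was added. ThioGlo3 fluorescence (ex 340/em 450nm) after 30 min was normalized to the initial reading.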
# [8] = system: Zika virus NS2B-NS3 protease (unlinked); assay: Optimization of GU AMC qHTS for Zika virus inhibitors: Unlinked NS2B-NS3 protease assay (AID 1347151); details: recombinant ZIKV NS2B-NS3 protease, fluorogenic AMC substrate; series mostly up to 52.5 µM; also: nearly all actives have a fitted effect of over 80% in size
# Method in brief: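 Percent inhibition is derived from the 15-min change in AMC fluorescence, normalized against no-inhibitor and no-enzyme controls, then fitted to a 4-parameter Hill curve. Aprotinin was the intraplate control.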
# [9] = system: Zika virus NS2B-NS3 protease (linked construct); assay: Confirmatory screen NINDS AMC qHTS for Zika virus inhibitors (AID 1347152); details: Purified linked NS2B-NS3, AMC substrate fluorescence; series mostly up to 56.6 µM; also: nearly all actives have a fitted effect of over 70% in size;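 as to activity change, negative = inhibition: AMC fluorescence gain from cleaved Bz-Nle-KRR-AMC substrate over 15 min; top concentration of the series differs between compounds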
# Method in brief: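 In this dose-response qHTS, AMC release from 10 microM Bz-Nle-KRR-AMC by 1 nM linked protease is measured over 15 minutes (about 20% conversion) at pH 8.0. Percent inhibition is fitted to a 4-parameter Hill curve.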
# [10] = target: Furin (Homo sapiens) (UniProt P09958); assay: Furin counterscreen qHTS for Zika virus inhibitors (AID 1347149); details: furin enzymatic counterscreen, fluorogenic substrate; series mostly up to 114 µM; also: nearly all actives have a fitted effect of over 70% in size;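 as to activity change, negative = inhibition: fluorescence gain from furin cutting a BOC-RVRR-AMC peptide substrate over 15 min; top concentration of the series differs between compounds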
# Furin (Homo sapiens), sequence (P09958 whole entry, looked up): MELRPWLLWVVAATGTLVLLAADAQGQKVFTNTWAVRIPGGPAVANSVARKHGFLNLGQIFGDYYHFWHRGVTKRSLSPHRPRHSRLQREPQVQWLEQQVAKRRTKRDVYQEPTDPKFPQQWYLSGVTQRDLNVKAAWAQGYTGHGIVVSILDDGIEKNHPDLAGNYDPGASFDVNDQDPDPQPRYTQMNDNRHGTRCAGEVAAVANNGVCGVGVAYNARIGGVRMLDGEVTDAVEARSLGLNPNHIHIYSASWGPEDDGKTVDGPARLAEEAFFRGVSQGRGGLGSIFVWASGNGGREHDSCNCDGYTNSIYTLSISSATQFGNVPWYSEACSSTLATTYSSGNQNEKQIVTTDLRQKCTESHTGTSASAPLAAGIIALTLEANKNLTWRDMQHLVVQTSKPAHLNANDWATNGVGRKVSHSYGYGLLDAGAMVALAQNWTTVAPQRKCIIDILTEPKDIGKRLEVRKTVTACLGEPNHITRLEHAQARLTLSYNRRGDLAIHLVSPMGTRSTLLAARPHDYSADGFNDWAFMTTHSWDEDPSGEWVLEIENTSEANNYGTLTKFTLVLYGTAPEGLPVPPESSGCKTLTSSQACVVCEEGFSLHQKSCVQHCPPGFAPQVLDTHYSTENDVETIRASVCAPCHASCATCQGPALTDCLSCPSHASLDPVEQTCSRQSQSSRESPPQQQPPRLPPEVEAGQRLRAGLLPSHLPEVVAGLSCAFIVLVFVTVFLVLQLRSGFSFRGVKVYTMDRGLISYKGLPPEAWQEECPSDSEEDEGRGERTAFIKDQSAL
# Description: Avindra Nath, Ph.D., National Institute of Neurological Disorders and Stroke (NINDS), Bethesda, MD
# Radhakrishnan Padmanabhan, Ph.D., Georgetown University (GU), Washington D.C.
# Zika Virus causes congenital defects, including microcephaly and is associated with Guillain-Barre syndrome, eningoencephalitis and myelitis in infected adult. […] Using a target-based approach, we hope to establish a screening paradigm to uncover novel, cell-active NS2B-NS3 protease (Zika Virus) specific inhibitors from NCATS' collection of small molecules using qHTS.
# Four assay panel was created to identify potential Zika Virus inhibitors. Namely, (1) GU unlinked NS2B-NS3 AMC tagged protease qHTS, (2) GU unlinked NS2B-NS3 Rhodamine tagged protease qHTS, (3) NINDS linked NS2B-NS3 AMC tagged protease qHTS, (4) NINDS linked NS2B-NS3 Rhodamine tagged protease qHTS. Active compounds were re-acquired and re-screened to confirm inhibition. Inhibitors were further screened against various confirmatory and counterscreens in dose response format.
# Early Translation Branch (ETB)
# National Center for Advancing Translational Sciences (NCATS), Rockville, MD
# National Institute of Health (NIH), Bethesda, Maryland
# 1536-well Furin BOC-RVRR-AMC Protocol:
# Human recombinant Furin Serine Protease was purchased from Peprotech (catalog #450-47; full length; Rocky Hill, NJ). Briefly, 3 microL of enzyme (final concentrations of 5 nM), in assay buffer (100 mM HEPES pH 7.0, 1 mM CaCl2 with 0.01% Triton X-100) were dispensed into a 1,536-well solid-bottom black plate (Greiner Bio One, Monroe, NC). Twenty-three nL of compounds (final concentration range 7.28 nM to 114 microM) or control Furin Inhibitor I (Dec-RVKR-CMK; final concentration range 0.248 nM to 8.12 microM) were transferred via Wako Pin-tool (Wako Automation, Richmond, VA). Samples were incubated (RT, protected from light) for 15 minutes followed by a 1 microL substrate addition of BOC-RVRR-AMC (final concentration of 2 microM; Km = ~15 muM90). Plates were then read immediately on a ViewLux High-throughput CCD imager (PerkinElmer, Waltham, MA) equipped with standard UV fluorescence optics (340(30) nm excitation, 450(20) nm emission), then incubated (37C, protected from light) for 15 or 30 minutes (~9% conversion). The change in fluorescence intensity over the 15-minute reaction period was normalized against no-inhibitor and no-enzyme controls and the resulting percent inhibition data were fitted to a 4-parameter Hill equation. Furin Inhibitor I was used as intraplate control.
# Potency is read from the fitted curve at half-maximal effect.
compound,measurement,setting,value
CCN(CC)CC(=O)OCC(=O)[C@@]1(O)CC[C@H]2[C@@H]3CCC4=CC(=O)CC[C@]4(C)[C@H]3[C@@H](O)C[C@@]21C,Potency,[1],inactive
same,Potency,[2],inactive
same,Potency,[3],inactive
same,Potency,[4],inactive
Cc1cc(OCCOCC[N+](C)(C)Cc2ccccc2)ccc1C(C)(C)CC(C)(C)C,Potency,[5],10.4 µM (active)
same,Potency,[1],18.5 µM (active)
same,Potency,[6],13.1 µM (active)
same,Potency,[2],7.37 µM (active)
same,Potency,[3],14.7 µM (active)
same,Potency,[4],20.9 µM (active)
CCC1(c2cnc[nH]2)Cc2ccccc2C1,Potency,[1],16.5 µM (active)
same,Potency,[6],10.4 µM (active)
same,Potency,[2],9.27 µM (active)
same,Potency,[3],inactive
same,Potency,[4],inactive
CCCCC(=O)OCC(=O)[C@H]1[C@H](C)C[C@H]2[C@@H]3C[C@H](F)C4=CC(=O)C=C[C@]4(C)[C@@]3(F)[C@@H](O)C[C@@]21C,Potency,[1],20.8 µM (active)
same,Potency,[6],14.7 µM (active)
same,Potency,[3],20.8 µM (active)
same,Potency,[4],inactive
CC[C@@]1(O)C(=O)OCc2c1cc1n(c2=O)Cc2c-1nc1ccccc1c2/C=N/OC(C)(C)C,Potency,[1],0.465 µM (active)
same,Potency,[6],0.522 µM (active)
same,Potency,[2],0.0165 µM (active)
same,Potency,[3],0.0369 µM (active)
same,Potency,[4],1.87 µM (active)
CC(=O)[C@@]1(O)CC[C@H]2[C@@H]3C[C@H](C)C4=CC(=O)CC[C@]4(C)[C@H]3CC[C@@]21C,Potency,[5],0.827 µM (active)
same,Potency,[1],inactive
same,Potency,[6],0.414 µM (active)
same,Potency,[2],inactive
same,Potency,[3],inactive
same,Potency,[4],inactive
O=c1[nH]sc2cc(Cl)ccc12,Potency,[6],6.57 µM (active)
same,Potency,[4],inactive
Cc1nn(-c2ccccc2)c(C)c1/C=N/N1CCN(Cc2ccccc2)CC1,Potency,[7],15.8 µM (active)
same,Potency,[8],inactive
COc1ccccc1N1CCN(CCN2C(=O)CC3(CCCC3)CC2=O)CC1,Potency,[7],56.2 µM (active)
same,Potency,[8],inactive
COc1cccc2c1[C@@H]1CN(CCCCn3c(=O)[nH]c4c(sc5ncc(-c6ccccc6)nc54)c3=O)C[C@@H]1CO2,Potency,[8],inactive
CC(=O)OCC(=O)[C@@]1(O)CCC2C3CCC4=CC(=O)CC[C@]4(C)C3[C@@H](O)C[C@@]21C (some centres not stated),Potency,[1],inactive
same,Potency,[3],inactive
same,Potency,[4],inactive
CCOC(=O)Cn1cccc1-c1nc(-c2ccc(OC)cc2)c(-c2ccc(OC)cc2)s1,Potency,[9],24.1 µM (active)
O=[N+]([O-])c1ccc(O)c2ncccc12,Potency,[1],10.4 µM (active)
same,Potency,[4],9.35 µM (active)
NC(N)=NCCCCN=C(N)N,Potency,[7],inactive
same,Potency,[8],inactive
N[C@@H](Cc1cc(I)c(O)c(I)c1)C(=O)O,Potency,[10],inactive
same,Potency,[9],inactive
Cn1cnc2c(NCc3ccccc3)nc(NCCO)nc21,Potency,[7],inactive
same,Potency,[8],inactive
Nc1ncnc2n[nH]c(Nc3ccc(F)cc3)c12,Potency,[7],inactive
same,Potency,[8],inactive
COC(=O)C1=CO[C@@H](O)[C@@H]2C(CO)=CC[C@H]12,Potency,[7],inactive
same,Potency,[8],inactive
O=[N+]([O-])c1ccc(-c2nc(-c3ccc(F)cc3)c(-c3ccncc3)[nH]2)cc1,Potency,[8],inactive
N[C@@H](Cn1ccc(=O)c(O)c1)C(=O)O,Potency,[7],inactive
same,Potency,[8],inactive
O=C1NC(c2cccc([N+](=O)[O-])c2)=CCN1c1ccccc1O,Potency,[7],50.1 µM (active)
same,Potency,[8],inactive
COc1c(C)c2c(c(O)c1C/C=C(\C)CCC(=O)OCCN1CCOCC1)C(=O)OC2,Potency,[2],inactive
same,Potency,[8],21.5 µM (active)
O=C(Nc1ccc(S(=O)(=O)N2CCOCC2)cc1)c1cc(Cl)ccc1NS(=O)(=O)c1ccc(Cl)s1,Potency,[10],21.5 µM (active)
same,Potency,[9],17.1 µM (active)
Cc1nc(C2CCCCC2)c(-c2ccc(S(N)(=O)=O)c(F)c2)o1,Potency,[10],24.1 µM (active)
same,Potency,[9],24.1 µM (active)
CC(C)N(CCC(=O)c1ccc2ccccc2c1)Cc1ccccc1,Potency,[7],inactive
same,Potency,[8],26.7 µM (active)
C[N+](C)(C)CCO,Potency,[7],inactive
same,Potency,[8],inactive
O=C(CCCCC(=O)Nc1c(I)cc(I)c(C(=O)O)c1I)Nc1c(I)cc(I)c(C(=O)O)c1I,"activity change, negative = inhibition",[10],9.18% [at 18.8 µM]
COc1cc(/C=C/C(N)=O)cc(OC)c1OC,Potency,[1],inactive
same,Potency,[3],inactive
same,Potency,[4],inactive
CCC(=O)O[C@H]1[C@H](O[C@@H]2[C@@H](C)[C@H](O[C@H]3C[C@@](C)(OC)[C@@H](O)[C@H](C)O3)[C@@H](C)C(=O)O[C@H](CC)[C@@](C)(O)[C@H](O)[C@@H](C)C(=O)[C@H](C)C[C@@]2(C)O)O[C@H](C)C[C@@H]1N(C)C,Potency,[10],34.1 µM (active)
same,Potency,[9],13.6 µM (active)
Clc1ccc2c(c1)N=C(N1CCNCC1)c1ccccc1N2,Potency,[7],inactive
same,Potency,[8],inactive
O=C(COCCOCCOCC(=O)Nc1c(I)cc(I)c(C(=O)O)c1I)Nc1c(I)cc(I)c(C(=O)O)c1I,Potency,[10],inactive
O=C1NC(=O)/C(=C/c2ccc3c(c2)OC(F)(F)O3)S1,Potency,[7],inactive
same,Potency,[10],inactive
Brc1ccc([C@H]2CN3CCSC3=N2)cc1,Potency,[7],79.4 µM (active)
CCN(CC)CCNC(=O)c1ccc(NS(C)(=O)=O)cc1,Potency,[7],inactive
same,Potency,[8],inactive
